Laboratory results reported in the supplement of paper PMC10849652.
The full data set covers some 7,900 targets. This sample favours those with a hit. About 0.6% of all pairs of compound and target were hits.

Columns and labels:
Assay in all cases: log2 fold change, soluble protein after heating vs DMSO (PISA); higher = thermal stabilisation; K562 cells, 10 uM, 30 min; active = over 0.2 and 3.5 SD of the protein, either way, in both replicates (recomputed)
[1] = compound: CS(=O)(=O)c1ccc(-c2cnc(N)c(C(=O)Nc3ccccc3)n2)cc1
Outline: (§1)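 K562 cells (2×10^6 cells/mL) were treated with 10 μM compound for 30 min, and aliquots were heated for 3 min over 48°C-58°C. Pooled aliquots were extracted in PBS with 0.5% NP-40 at 4°C, and the supernatant after 21,000xg for 90 min was measured by TMTpro 16plex LC-MS/MS with channel sums equalised. Reported thermal stability, relative to control samples and from duplicates, is a log2 fold change.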

[2] = compound: C[C@@H](Oc1cc(-c2cnn(C3CCNCC3)c2)cnc1N)c1c(Cl)ccc(F)c1Cl [crizotinib]
Outline: as §1

[3] = compound: C[C@@H]1COCCN1C2=NC(=NC(=C2)C3(CC3)S(=O)(=O)C)C4=C5C=CNC5=CC=C4
Outline: as §1

[4] = compound: C[C@H](C1=CC=C(C=C1)C(=O)NC2=C3C=CNC3=NC=C2)N
Outline: as §1

[5] = compound: C[C@H](Nc1ncnc2nc[nH]c12)c1cc2cccc(Cl)c2c(=O)n1-c1ccccc1 [duvelisib]
Outline: as §1

[6] = compound: Cc1cc(Nc2cc(CN3CCOCC3)c3nc(C)c(Cc4ccc(Cl)cc4F)n3n2)n[nH]1 [gandotinib]
Outline: as §1

[7] = compound: Cc1cc(Nc2cc(N3CCN(C)CC3)nc(Sc3ccc(NC(=O)C4CC4)cc3)n2)n[nH]1 [tozasertib]
Outline: as §1

[8] = compound: Cc1cc(SCc2sc(-c3ccc(C(F)(F)F)cc3)nc2C)ccc1OCC(=O)O
Outline: as §1

[9] = compound: Cc1ccc(-n2nc(C(C)(C)C)cc2NC(=O)Nc2ccc(OCCN3CCOCC3)c3ccccc23)cc1 [doramapimod]
Outline: as §1

[10] = compound: Cc1ccc(C(=O)N(CCCN)[C@@H](c2nc3cc(Cl)ccc3c(=O)n2Cc2ccccc2)C(C)C)cc1 [ispinesib]
Outline: as §1

Measured: log2 fold change

NEDD4L (UniProt Q96PU5)
UniProt Q96PU5, sequence (Q96PU5 whole entry, looked up): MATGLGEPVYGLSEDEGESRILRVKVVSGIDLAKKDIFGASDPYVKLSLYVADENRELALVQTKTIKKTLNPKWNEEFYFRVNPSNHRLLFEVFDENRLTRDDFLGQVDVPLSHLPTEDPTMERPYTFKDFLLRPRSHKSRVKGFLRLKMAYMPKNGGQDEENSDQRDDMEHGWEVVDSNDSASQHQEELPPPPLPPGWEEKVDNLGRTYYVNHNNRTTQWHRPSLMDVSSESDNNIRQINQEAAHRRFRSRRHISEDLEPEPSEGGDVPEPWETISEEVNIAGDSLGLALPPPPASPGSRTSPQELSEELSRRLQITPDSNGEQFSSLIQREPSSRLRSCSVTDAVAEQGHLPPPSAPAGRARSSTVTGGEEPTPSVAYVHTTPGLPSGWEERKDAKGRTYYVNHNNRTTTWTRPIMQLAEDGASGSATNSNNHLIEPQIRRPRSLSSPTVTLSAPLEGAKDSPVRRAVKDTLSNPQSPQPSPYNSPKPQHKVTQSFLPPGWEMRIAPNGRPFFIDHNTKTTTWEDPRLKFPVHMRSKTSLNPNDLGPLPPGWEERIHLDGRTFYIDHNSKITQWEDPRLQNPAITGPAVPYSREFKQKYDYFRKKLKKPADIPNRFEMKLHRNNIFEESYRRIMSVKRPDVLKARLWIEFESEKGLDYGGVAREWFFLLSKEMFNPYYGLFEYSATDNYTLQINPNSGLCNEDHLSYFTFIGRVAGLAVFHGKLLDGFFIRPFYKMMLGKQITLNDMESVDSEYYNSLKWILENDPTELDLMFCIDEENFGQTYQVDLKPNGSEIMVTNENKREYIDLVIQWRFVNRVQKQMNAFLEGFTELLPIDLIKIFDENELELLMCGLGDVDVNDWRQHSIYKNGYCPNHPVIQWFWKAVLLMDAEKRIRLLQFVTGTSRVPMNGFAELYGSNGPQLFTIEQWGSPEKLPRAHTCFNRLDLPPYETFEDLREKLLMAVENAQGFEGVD
inactive: [1] 0.015 | [2] -0.005 | [3] -0.071 | [4] -0.105 | [5] 0 | [6] 0.015 | [7] 0.088 | [8] 0.083 | [9] 0.026 | [10] -0.037

MRPS26 (UniProt Q9BYN8)
inactive: [1] 0.097 | [2] 0.005 | [3] 0.009 | [4] 0.291 | [5] 0.002 | [6] 0.158 | [7] 0.146 | [8] 0.065 | [9] 0.059
active: [10] -0.421

NOP56 (UniProt O00567)
inactive: [1] -0.101 | [2] -0.103 | [3] -0.338 | [4] 0.285 | [5] -0.022 | [6] 0.064 | [7] -0.043 | [8] 0 | [9] 0.178 | [10] 0.162

OXR1 (UniProt Q8N573)
inactive: [1] 0.02 | [2] -0.074 | [3] 0.014 | [4] -0.048 | [5] 0.063 | [6] 0 | [7] 0.021 | [8] -0.011 | [9] 0.001 | [10] -0.095

OGFOD1 (UniProt Q8N543)
UniProt Q8N543, sequence (Q8N543 whole entry, looked up): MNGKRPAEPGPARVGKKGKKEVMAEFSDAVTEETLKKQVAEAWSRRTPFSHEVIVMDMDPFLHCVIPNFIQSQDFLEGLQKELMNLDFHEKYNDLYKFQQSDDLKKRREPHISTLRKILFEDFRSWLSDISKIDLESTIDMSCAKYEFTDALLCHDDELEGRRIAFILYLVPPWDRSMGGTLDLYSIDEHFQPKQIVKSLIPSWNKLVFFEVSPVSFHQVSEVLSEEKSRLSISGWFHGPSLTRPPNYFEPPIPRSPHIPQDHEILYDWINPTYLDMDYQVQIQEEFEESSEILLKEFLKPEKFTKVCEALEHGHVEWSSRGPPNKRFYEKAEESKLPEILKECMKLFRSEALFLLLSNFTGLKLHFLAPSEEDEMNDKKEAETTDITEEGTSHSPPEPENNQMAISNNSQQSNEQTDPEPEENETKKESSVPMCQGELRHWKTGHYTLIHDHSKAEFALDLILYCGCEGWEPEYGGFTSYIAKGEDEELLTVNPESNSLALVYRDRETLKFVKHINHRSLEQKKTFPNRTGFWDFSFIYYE
inactive: [1] 0.034 | [2] -0.001 | [3] 0.042 | [4] 0.003 | [5] 0.046 | [6] -0.009 | [7] -0.02 | [8] -0.021 | [9] -0.015 | [10] -0.043

MTHFD1 (UniProt P11586)
inactive: [1] 0.101 | [2] -0.15 | [3] 0.107 | [4] -0.003 | [5] 0.016 | [6] -0.077 | [7] -0.054 | [8] 0.054 | [9] -0.053 | [10] -0.021

MOV10 (UniProt Q9HCE1)
inactive: [1] -0.086 | [2] 0.032 | [3] -0.258 | [4] 0.254 | [5] -0.059 | [6] 0.239 | [7] 0.01 | [8] -0.023 | [9] 0.103 | [10] -0.093

MMS19 isoform 8 (UniProt Q96T76)
UniProt Q96T76, sequence (Q96T76 whole entry, looked up): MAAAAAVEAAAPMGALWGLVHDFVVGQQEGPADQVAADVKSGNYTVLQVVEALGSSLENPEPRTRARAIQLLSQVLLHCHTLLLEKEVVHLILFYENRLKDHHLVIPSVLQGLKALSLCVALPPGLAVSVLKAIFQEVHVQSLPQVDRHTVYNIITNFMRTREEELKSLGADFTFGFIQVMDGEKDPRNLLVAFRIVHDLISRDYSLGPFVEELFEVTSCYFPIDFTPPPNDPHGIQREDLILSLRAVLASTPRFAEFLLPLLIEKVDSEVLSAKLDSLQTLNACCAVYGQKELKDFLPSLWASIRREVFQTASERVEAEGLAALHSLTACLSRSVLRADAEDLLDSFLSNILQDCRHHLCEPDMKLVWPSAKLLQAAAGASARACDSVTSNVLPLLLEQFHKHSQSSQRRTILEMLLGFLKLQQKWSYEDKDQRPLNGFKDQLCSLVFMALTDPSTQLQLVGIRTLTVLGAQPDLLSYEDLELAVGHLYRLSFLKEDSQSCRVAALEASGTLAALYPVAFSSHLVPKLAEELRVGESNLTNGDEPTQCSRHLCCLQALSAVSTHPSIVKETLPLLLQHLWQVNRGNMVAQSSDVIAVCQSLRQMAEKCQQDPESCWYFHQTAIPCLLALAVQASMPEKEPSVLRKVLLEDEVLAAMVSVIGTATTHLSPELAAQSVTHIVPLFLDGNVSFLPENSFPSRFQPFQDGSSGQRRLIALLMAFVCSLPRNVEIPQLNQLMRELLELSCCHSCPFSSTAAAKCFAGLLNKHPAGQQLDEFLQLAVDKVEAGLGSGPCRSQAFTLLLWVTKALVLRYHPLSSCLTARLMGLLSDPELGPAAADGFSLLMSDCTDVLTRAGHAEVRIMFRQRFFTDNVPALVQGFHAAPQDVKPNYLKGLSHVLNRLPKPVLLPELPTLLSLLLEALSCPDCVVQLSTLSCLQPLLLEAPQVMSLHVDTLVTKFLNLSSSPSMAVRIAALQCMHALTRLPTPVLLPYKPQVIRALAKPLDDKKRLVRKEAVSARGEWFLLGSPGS
inactive: [1] 0.002 | [2] -0.156 | [3] 0.023 | [4] 0.053 | [5] 0.044 | [6] -0.129 | [7] 0.051 | [8] 0.103 | [9] 0.033 | [10] -0.035

NRF1 isoform 4 (UniProt Q16656)
UniProt Q16656, sequence (Q16656 whole entry, looked up): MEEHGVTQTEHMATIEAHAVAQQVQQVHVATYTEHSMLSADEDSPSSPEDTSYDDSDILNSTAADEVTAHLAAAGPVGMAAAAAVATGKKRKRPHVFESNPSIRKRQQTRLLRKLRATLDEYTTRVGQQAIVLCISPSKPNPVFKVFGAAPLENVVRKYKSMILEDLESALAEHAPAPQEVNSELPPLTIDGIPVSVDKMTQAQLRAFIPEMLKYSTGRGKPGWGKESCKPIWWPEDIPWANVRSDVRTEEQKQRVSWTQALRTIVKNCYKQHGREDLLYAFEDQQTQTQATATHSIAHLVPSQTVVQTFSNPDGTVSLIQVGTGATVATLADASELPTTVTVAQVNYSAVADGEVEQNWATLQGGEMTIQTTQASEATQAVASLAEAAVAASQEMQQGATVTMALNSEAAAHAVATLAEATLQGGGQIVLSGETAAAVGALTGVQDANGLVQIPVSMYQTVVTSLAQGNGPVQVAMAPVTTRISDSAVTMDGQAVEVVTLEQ
inactive: [1] 0.03 | [2] 0.071 | [3] 0.275 | [4] -0.107 | [5] 0.053 | [6] -0.125 | [7] 0.074 | [8] 0.017 | [9] -0.003 | [10] -0.004

NMT2 (UniProt O60551)
UniProt O60551, sequence (O60551 whole entry, looked up): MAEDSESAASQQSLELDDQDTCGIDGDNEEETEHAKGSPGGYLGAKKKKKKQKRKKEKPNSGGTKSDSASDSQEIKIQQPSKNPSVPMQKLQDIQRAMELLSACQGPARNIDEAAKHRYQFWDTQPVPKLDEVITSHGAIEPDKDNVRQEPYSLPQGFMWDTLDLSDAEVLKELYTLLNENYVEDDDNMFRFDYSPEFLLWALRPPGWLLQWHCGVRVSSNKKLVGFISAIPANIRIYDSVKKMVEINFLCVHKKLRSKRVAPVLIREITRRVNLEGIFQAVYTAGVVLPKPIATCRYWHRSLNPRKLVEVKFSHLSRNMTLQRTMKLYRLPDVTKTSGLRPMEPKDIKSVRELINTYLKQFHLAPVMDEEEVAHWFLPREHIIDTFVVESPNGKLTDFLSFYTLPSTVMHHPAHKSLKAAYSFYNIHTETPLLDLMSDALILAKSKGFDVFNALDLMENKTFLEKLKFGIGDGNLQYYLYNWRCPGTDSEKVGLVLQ
inactive: [1] 0.043 | [2] -0.187 | [3] 0.059 | [4] 0.018 | [5] 0.038 | [6] 0.013 | [7] 0.042 | [8] 0.023 | [9] -0.013 | [10] -0.167

MSH6 (UniProt P52701)
inactive: [1] 0.075 | [2] -0.427 | [3] 0.152 | [4] -0.018 | [5] 0.009 | [6] -0.196 | [7] 0.099 | [8] 0.185 | [9] -0.053 | [10] -0.087

MRPL50 (UniProt Q8N5N7)
inactive: [1] -0.031 | [2] 0.133 | [3] 0.045 | [4] -0.045 | [5] -0.016 | [6] 0.04 | [7] 0.042 | [8] 0.104 | [9] 0.092 | [10] 0.199

NQO1 (UniProt P15559)
inactive: [1] 0.055 | [2] -0.004 | [3] 0.069 | [4] -0.06 | [5] 0.165 | [6] -0.062 | [7] 0.011 | [8] 0.152 | [9] -0.008 | [10] 0.05

PACRGL (UniProt Q8N7B6)
inactive: [1] -0.074

NCAPH (UniProt Q15003)
inactive: [1] 0.049 | [2] 0.013 | [3] -0.017 | [4] 0.072 | [5] 0.024 | [6] -0.11 | [7] 0.102 | [8] 0.081 | [9] 0.006 | [10] -0.064

NGLY1 (UniProt Q96IV0)
inactive: [1] 0.017 | [2] -0.079 | [3] -0.01 | [4] 0.093 | [5] 0.028 | [6] -0.043 | [7] 0.048 | [8] 0.032 | [9] 0.001 | [10] -0.059

MRPS27 isoform 2 (UniProt Q92552)
inactive: [1] -0.017 | [2] -0.062 | [3] 0.005 | [4] 0.097 | [5] 0.029 | [6] 0.094 | [7] 0.002 | [8] 0.096 | [9] 0.013
active: [10] -0.304

NIPSNAP2 (UniProt C9J7B1)
inactive: [1] 0

PACS1 (UniProt Q6VY07)
UniProt Q6VY07, sequence (Q6VY07 whole entry, looked up): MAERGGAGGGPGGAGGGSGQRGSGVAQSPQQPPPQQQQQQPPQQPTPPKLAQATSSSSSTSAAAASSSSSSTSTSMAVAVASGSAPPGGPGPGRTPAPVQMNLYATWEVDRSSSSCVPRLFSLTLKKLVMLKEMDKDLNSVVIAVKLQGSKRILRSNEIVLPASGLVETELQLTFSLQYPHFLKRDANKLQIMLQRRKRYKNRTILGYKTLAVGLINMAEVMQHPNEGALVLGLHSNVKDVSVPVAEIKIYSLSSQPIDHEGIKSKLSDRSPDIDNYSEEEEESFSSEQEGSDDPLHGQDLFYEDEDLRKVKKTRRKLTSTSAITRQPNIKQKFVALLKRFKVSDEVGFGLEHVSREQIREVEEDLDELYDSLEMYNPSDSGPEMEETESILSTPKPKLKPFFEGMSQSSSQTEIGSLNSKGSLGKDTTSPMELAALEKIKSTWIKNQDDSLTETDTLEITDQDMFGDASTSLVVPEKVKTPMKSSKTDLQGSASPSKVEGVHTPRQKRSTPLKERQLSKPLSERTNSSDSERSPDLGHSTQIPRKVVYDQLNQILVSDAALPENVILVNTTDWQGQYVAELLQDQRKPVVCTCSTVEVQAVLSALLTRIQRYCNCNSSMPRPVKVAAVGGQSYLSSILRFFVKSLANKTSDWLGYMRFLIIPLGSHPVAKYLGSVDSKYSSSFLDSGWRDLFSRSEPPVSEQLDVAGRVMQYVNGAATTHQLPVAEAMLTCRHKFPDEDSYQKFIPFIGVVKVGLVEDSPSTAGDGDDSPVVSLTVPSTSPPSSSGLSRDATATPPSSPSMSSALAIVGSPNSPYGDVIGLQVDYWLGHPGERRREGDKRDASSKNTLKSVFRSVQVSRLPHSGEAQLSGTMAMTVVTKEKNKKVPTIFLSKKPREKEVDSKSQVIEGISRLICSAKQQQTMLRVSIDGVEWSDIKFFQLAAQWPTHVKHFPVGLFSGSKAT
inactive: [1] 0.013 | [2] -0.053 | [3] 0.051 | [4] -0.015 | [5] 0.033 | [6] -0.018 | [7] 0 | [8] -0.014 | [9] 0.06 | [10] 0.042

NMNAT1 (UniProt Q9HAN9)
inactive: [1] -0.053 | [2] -0.016 | [3] -0.435 | [4] 0.164 | [5] -0.046 | [6] 0.132 | [7] 0.024 | [8] -0.056 | [9] 0.296 | [10] -0.212

MRPS9 (UniProt P82933)
active: [10] -0.344
inactive: [1] -0.001 | [2] 0.011 | [3] 0.036 | [4] 0.202 | [5] -0.023 | [6] -0.054 | [7] -0.055 | [8] 0.086 | [9] 0.031

NRDC isoform 2 (UniProt O43847)
inactive: [1] 0.034 | [2] -0.065 | [3] 0.054 | [4] -0.034 | [5] 0.008 | [6] -0.029 | [7] 0.02 | [8] 0.089 | [9] -0.036 | [10] -0.022

NAPG (UniProt Q99747)
UniProt Q99747, sequence (Q99747 whole entry, looked up): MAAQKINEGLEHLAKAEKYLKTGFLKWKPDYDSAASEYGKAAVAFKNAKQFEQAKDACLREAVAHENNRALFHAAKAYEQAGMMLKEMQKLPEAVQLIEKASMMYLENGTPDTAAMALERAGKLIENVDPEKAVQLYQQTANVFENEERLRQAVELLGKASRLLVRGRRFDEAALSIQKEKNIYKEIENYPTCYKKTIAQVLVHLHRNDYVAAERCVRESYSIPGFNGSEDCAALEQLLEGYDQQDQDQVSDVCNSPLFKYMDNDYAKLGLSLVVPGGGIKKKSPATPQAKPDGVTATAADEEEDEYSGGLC
inactive: [1] 0.045 | [2] -0.029 | [3] 0.045 | [4] -0.098 | [5] 0.054 | [6] -0.046 | [7] 0.126 | [8] 0.143 | [9] -0.05 | [10] 0.025

OXA1L (UniProt Q15070)
inactive: [1] -0.042 | [2] -0.064 | [3] 0.004 | [4] -0.018 | [5] 0.021 | [6] 0.012 | [7] 0.005 | [8] 0.018 | [9] -0.01 | [10] -0.1

NDUFAF6 (UniProt Q330K2)
inactive: [1] -0.052 | [2] -0.197 | [3] 0.182 | [4] -0.025 | [5] 0.144 | [6] -0.167 | [7] -0.051 | [8] 0.027 | [9] -0.065 | [10] -0.273

NDUFA7 (UniProt M0R0N0)
inactive: [1] 0.095

MITD1 (UniProt Q8WV92)
inactive: [1] -0.082 | [2] -0.271 | [3] -0.055 | [4] 0.133 | [5] 0.011 | [6] -0.068 | [7] -0.075 | [8] -0.147 | [9] 0.103 | [10] -0.072

MRPS6 (UniProt P82932)
inactive: [1] -0.038 | [2] -0.076 | [3] 0.117 | [4] 0.085 | [5] -0.002 | [6] -0.016 | [7] 0.022 | [8] 0.081 | [9] 0.048 | [10] -0.208

PAFAH1B3 (UniProt Q15102)
inactive: [1] 0.059 | [2] 0.041 | [3] 0.165 | [4] -0.039 | [5] 0.123 | [6] -0.062 | [7] -0.035 | [8] 0.031 | [9] -0.009 | [10] 0.014

NOL11 (UniProt Q9H8H0)
inactive: [1] -0.036 | [2] 0.084 | [3] -0.017 | [4] -0.041 | [5] 0.073 | [6] -0.061 | [7] -0.01 | [8] -0.015 | [9] -0.005 | [10] 0.097

NME7 (UniProt Q9Y5B8)
inactive: [1] -0.187 | [2] -0.136 | [3] -0.027 | [4] 0.046 | [5] -0.031 | [6] -0.091 | [7] 0.068 | [8] 0.056 | [9] 0.033 | [10] -0.117

NELFB isoform 2 (UniProt Q8WX92)
inactive: [1] 0.059 | [2] 0.019 | [3] 0.087 | [4] -0.08 | [5] 0.088 | [6] -0.093 | [7] 0.033 | [8] 0.086 | [9] -0.087 | [10] 0.042
